Holding throughout (assay): NCI-60 one-dose screen, 48 h (100 = growth as untreated, 0 = no growth, -100 = all killed)
Test [1] concerns HCT-15 colon. Particulars: 10 µM unless noted.
In test [2] the test system is HT29 colon. Conditions: 10 µM unless noted.
The subject of test [3] is SNB-19 CNS. Conditions: 10 µM unless noted.
Test [4] concerns U251 CNS. Conditions: 10 µM unless noted.
For test [5], the system named is PC-3 prostate. Conditions: 10 µM unless noted.
Test [6] concerns SK-MEL-5 melanoma. Conditions: 10 µM unless noted.
Test [7] has as its system UACC-62 melanoma. Conditions: 10 µM unless noted.
Test [8] concerns LOX IMVI melanoma. Conditions: 10 µM unless noted.
Test [9] has as its system SK-MEL-28 melanoma. Particulars: 10 µM unless noted.
The subject of test [10] is EKVX NSCLC. Particulars: 10 µM.
Test [11] relates to SN12C renal. Conditions: 10 µM unless noted.
The test system of test [12] is UO-31 renal. Conditions: 10 µM unless noted.
The subject of test [13] is TK-10 renal. Conditions: 10 µM unless noted.
For test [14], the system named is ACHN renal. Particulars: 10 µM unless noted.
The subject of test [15] is CAKI-1 renal. Particulars: 10 µM unless noted.
Test [16] relates to A498 renal. Particulars: 10 µM unless noted.
In test [17] the test system is CCRF-CEM leukemia. Conditions: 10 µM.
Test [18] concerns MOLT-4 leukemia. Particulars: 10 µM unless noted.
Test [19] has as its system SNB-75 CNS. Conditions: 10 µM unless noted.
The subject of test [20] is SK-MEL-2 melanoma. Particulars: 10 µM unless noted.

About 83,000 compounds went through this panel and 20% of them were active in at least one assay; those are over-represented in the sample as a whole.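 Assay: single dose, 48 h. Readout: percent growth (0 = no net growth; negative = cell death). Active: <10.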 A number with no mark means an inactive call. The source made the active and inactive calls.

With `Nc1nc(-c2cccc(Br)c2)cc(-c2cc3ccccc3oc2=O)n1`, the growth is 106% in test [1]; 117% in test [2]; 109% in test [3]; 106% in test [4]; 122% in test [5]; 89.7% in test [6]. The growth is 101% in test [7]; 95.8% in test [8]; 126% in [9]; 93.9% in test [10]; 99.9% in test [11]; 64.2% in [12]. Also, the growth in test [13] was 74.8%; in [14], 98.2%; in [15] it was 92%; in [16] it was 123%; in test [17] it was 77.1%; in [18], 82.4%.

Consider `COc1cccc(-c2cc(-c3cc4ccccc4oc3=O)nc(N)n2)c1`, for which the growth in test [1] was 107%; in test [2] it was 117%; in [3], 106%; in test [4], 110%; in test [5], 89.3%; in [6], 95%. Also, the growth in test [7] is 104%; in [8] it was 95.4%; in [9], 91.7%; in test [10] it was 99.2%; in test [11], 98.6%; in [12], 55.8%. Also, the growth in test [13] was 74.5%; in test [14], 98.3%; in test [15], 111%; in test [16], 127%; in test [17], 87.6%; in test [18], 91.4%.

In the case of `OCCN1CCCN(CCCN2c3ccccc3Sc3ccc(C(F)(F)F)cc32)CC1`, the growth was 61.6% in [1]; 8.24% (active) in test [2]; 50.4% in test [19]; 33.6% in test [4]; 57.2% in test [5]; 36.3% in [6]. In addition, the growth in test [7] is -46.3% (active); in test [8], 49%; in [9] it was 30.7%; in test [20] it was 81.5%; in test [11], 62.9%; in test [12], 41.8%. Further, the growth is 68% in test [14], 85.7% in test [15], 73.7% in test [16] and 23.4% in test [18].

In the case of `CCCCCCNc1nc(N2CCOCC2)c2[nH]c(NCCCCCC)nc2n1`, the growth is -74.6% (active) in test [1]; -95.1% (active) in test [19]; -92.7% (active) in test [3]; -93.4% (active) in test [4]; -21.2% (active) in test [5]; -90.6% (active) in test [6]. Moreover, the growth is -97.4% (active) in [7]; -100% (active) in [8]; -94.4% (active) in test [9]; -51.5% (active) in [10]; -94.9% (active) in test [11]; -81% (active) in test [12]. In addition, the growth in [13] is -97.2% (active); in test [14], -92.7% (active); in test [15], -63.8% (active); in test [17] it was -32.3% (active); in test [18], -53.6% (active).

In the case of `Cc1ccc2c(O)c(O)cc(NC(C)CCCN)c2n1` (centres undefined), the growth in [2] was 47.7%; in test [19], 108%; in test [3], 87.7%; in test [4], 25.7%; in test [5], 89.2%; in test [6], 95.7%. Besides, the growth was 113% in test [7]; 31.2% in [8]; 131% in test [9]; 75% in test [20]; 78% in test [10]; 32.2% in test [11]. Moreover, the growth in [12] is 96.8%; in test [13], 104%; in test [14], 108%; in test [15], 87.4%; in [16], 81.3%; in [17] it was 39.9%. Also, the growth in test [18] is 7.64% (active).

Consider `CCOC(=O)C(C)C(C)(O)c1ccccc1` (centres undefined), for which the growth is 106% in test [2]; 87.5% in test [19]; 107% in test [4]; 102% in test [6]; 97.4% in test [7]; 93.8% in test [8]. Also, the growth was 101% in test [9]; 97.7% in test [20]; 98.2% in test [11]; 78.5% in [12]; 111% in [14]; 109% in [15]. Besides, the values for the growth in test [16] and in [18] were 91.5% and 95.4%, respectively.

With `CCOC(=O)C1CCCN1C(=O)C1(NC(C)=O)CCCC1` (centres undefined), the growth in [2] is 124%; in [19], 95.7%; in [3] it was 125%; in test [4], 104%; in test [5], 95.6%; in test [6], 109%. The growth was 121% in test [7]; 104% in test [8]; 114% in test [9]; 110% in test [20]; 100% in test [10]; 118% in test [11]. Further, the growth in test [12] is 88.5%; in [13], 107%; in [14], 117%; in [17], 97.4%; in test [18], 116%.

The values are drawn from PubChem BioAssay (NCI).
